High-throughput results (PubChem BioAssay)
Hits are enriched below; roughly 3.6% of the tested compounds scored in any of these assays.
Epigenetic derep = regulators of epigenetic silencing causing reporter derepression in mouse cells. murine LDR cells, GFP reporter derepression, 30 h. Potency, µM (doses to about 53.9 µM), inactives show at the highest dose GFP activation, actives largely listed as activators. 280,000 tested, 0.2% active. AID 1865; also: % of control where 0% means no effect; nearly all actives have a fitted effect of over 60% in size
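Reporter derepression read as number of fluorescent GFP-positive objects, 20-120 um in size, counted by laser-scanning cytometer. Mouse LDR line with an epigenetically silenced CMV-GFP locus; compound incubation 30 h, 37 C.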
KAT2A inh = GCN5L2 (KAT2A) acetyltransferase inhibition; Q92830; GCN5L2 HAT assay, ThioGlo1 CoA-SH fluorescence; Potency, µM (doses to about 58.9 µM), without a hit: top-dose activity change, negative = inhibition, actives largely listed as inhibitors; 390,000 tested, 0.21% active; AID 504327; also: % is scaled to controls: 0 for no effect and ±100 for the full control effect
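GCN5L2 (20nM final) in 50mM HEPES, 0.1mM EDTA pH 7.5, 0.01% Tween-20 was preincubated 15 min at room temperature with compound, then given ThioGlo1 (50uM), H3(1-25) peptide (75uM) and acetyl-CoA (70uM); CoA-thiol fluorescence (Ex340/Em540) was read at 0 and 20 min.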
NPSR antagonist = blocks cAMP signaling of the human neuropeptide S receptor; Q6W5P4; CHO-NPSR cells, cAMP TR-FRET, antagonist mode; 220,000 tested, 1% active; Potency, µM (doses to about 38.3 µM), inactives show at the highest dose activity change, negative = inhibition, most hits filed as inhibitors; also: % is scaled to controls: 0 for no effect and ±100 for the full control effect; nearly all actives have a fitted effect of over 50% in size
Target sequence (Q6W5P4 whole entry, looked up): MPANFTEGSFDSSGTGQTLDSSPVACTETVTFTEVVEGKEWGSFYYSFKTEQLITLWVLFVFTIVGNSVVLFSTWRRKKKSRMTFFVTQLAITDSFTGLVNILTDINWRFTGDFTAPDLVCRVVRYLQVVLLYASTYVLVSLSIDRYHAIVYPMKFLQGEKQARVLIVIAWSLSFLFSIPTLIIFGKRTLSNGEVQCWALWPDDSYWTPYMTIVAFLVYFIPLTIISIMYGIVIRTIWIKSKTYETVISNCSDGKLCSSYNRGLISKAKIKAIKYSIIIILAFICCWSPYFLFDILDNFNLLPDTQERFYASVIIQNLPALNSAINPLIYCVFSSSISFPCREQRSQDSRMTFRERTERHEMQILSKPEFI
IMPase Li cell = IMPase inhibition in cells with lithium potentiation; 210,000 tested, 0.35% active; Potency, µM (titrated, usually from 59.4 µM), without a hit: top-dose activity, negative = IMPase inhibition, most hits filed as inhibitors; CHO-M1 cells, IP1 TR-FRET (IP-One), carbachol + lithium;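 also: IP1 builds up when IMPase is blocked and the TR-FRET signal falls; plate controls were basal vehicle for no effect and high inhibitor control for full effect; nearly all actives have a fitted effect of over 50% in size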
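Lithium-sensitised IP1 accumulation assay; M1-expressing CHO cells treated 30 min at 37C with compound. Competitive antibody detection by time-resolved FRET followed a 10 min room-temperature lysis step.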
Sfp PPTase inh = blocks B. subtilis Sfp PPTase activity | Q9F4F7 | Biochemical Sfp PPTase activity, qHTS | Potency, µM, without a hit: largest response in the series, negative = inhibition, most hits filed as inhibitors | 310,000 tested, 3.5% active;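 also: the enzyme is Sfp with the accession as filed and its product quenches rhodamine fluorescence; 0% = enzyme reaction without inhibitor and -100% = no enzyme wells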
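Sfp 15 nM + cpd, 15 min RT; start w/ rhodamine-CoA 5 uM, BHQ-2-YbbR 12.5 uM (final); 50 mM Hepes pH 7.6, 10 mM MgCl2, 0.01% NP-40, 0.01% BSA; read 525/598 nm at 0 and 30 min.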
KDM4E inh = JMJD2E (human) inhibition. JMJD2E catalytic domain, FDH-coupled NADH fluorescence (FDH is formaldehyde dehydrogenase). Potency, µM (titrated, usually from 57.1 µM), inactives show top-dose activity change, negative = inhibition, most hits filed as inhibitors. 230,000 tested, 1.6% active. AID 2147; active = well fitted inhibition curve with a large enough effect, not every such curve was filed as active; inconclusive = small, poorly fitted or top-dose-only effect, or another doubt; inactive = no such curve, though single readings can be large or run the other way;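 also: 0% = wells with enzyme and -100% = buffer wells without enzyme; nearly all actives have a fitted effect of over 50% in size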
Target sequence (B2RXH2 1-337 limits assumed): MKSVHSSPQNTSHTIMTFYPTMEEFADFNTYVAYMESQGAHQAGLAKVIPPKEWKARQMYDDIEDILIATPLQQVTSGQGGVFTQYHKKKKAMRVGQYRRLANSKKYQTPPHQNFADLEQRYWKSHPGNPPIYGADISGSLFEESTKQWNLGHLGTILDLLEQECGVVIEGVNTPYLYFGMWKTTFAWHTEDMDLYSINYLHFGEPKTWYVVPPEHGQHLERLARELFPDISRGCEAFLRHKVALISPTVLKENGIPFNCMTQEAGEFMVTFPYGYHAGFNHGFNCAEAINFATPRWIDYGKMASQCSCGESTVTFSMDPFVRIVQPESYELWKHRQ
An asterisk follows results filed as active; u = inconclusive; x = no result given; [ ] = remark or other dose. Unless noted, calls follow the shape of the dose curve; as a rule, active = well fitted curve in the direction sought with a large enough effect; inconclusive = small, poorly fitted or top-dose-only effect, or another doubt; inactive = no such curve, though single readings can be large; an effect the other way counts as inactive or inconclusive. Potency is read from the fitted curve at half-maximal effect.

SMILES	Epigenetic derep	KAT2A inh	NPSR antagonist	IMPase Li cell	Sfp PPTase inh	KDM4E inh
CC(C)=CC(=O)Oc1ccc(C(=O)N(C)c2ccccc2I)cc1	x	x	x	x	4.8%	x
COc1cccc(-c2oc3ccccc3c(=O)c2O)c1	7.8%	x	x	8.8%	-10.9%	u
CC(C)n1c(=S)[nH]c2ccccc21	0.0%	-7.7%	9.7%[46.1 µM]	24.4%[38.3 µM]	79.4µM*	-4.3%
CCN(CC)c1ccc2cc(-c3nc(-c4ccccc4)no3)c(=O)oc2c1	14.1µM*	-4.6%	x	x	x	x
Oc1ccccc1C(=S)N1CCCC1	x	-15.0%	x	x	50.1µM*	x
C[C@H]1/C=C\CC(=O)NCc2cccc(c2)CNC(=O)N[C@H]1c1ccccc1	-0.3%	x	x	7.5%	10.2%	-24.3%
Cc1ccc(NC(=O)Nc2cccs2)c(C)c1	0.8%	-4.9%	x	x	x	x
CCN1CCCC1CNC(=O)c1ccc(-n2c(=O)c(=O)[nH]c3ccccc32)cc1 (stereo unspecified)	-2.9%	x	x	x	x	x
COCCN1C(=O)C(=O)/C(=C(/O)c2ccc(C)cc2)C1c1ccccn1 (stereo unspecified)	-4.7%	-4.5%	-16.3%	4.6%	1.6%	u
CCNc1ncc2nc(-c3cc(F)cc(F)c3)c(=O)n(C)c2n1	x	-15.2%	x	-14.4%	9.7%	x
Cn1cnnc1Sc1nc2ccccc2nc1NS(=O)(=O)c1ccccc1	1.5%	-8.2%	17.1%[46.1 µM]	-18.5%[38.3 µM]	1.0%	u
Cc1ccc(/C=C(/C#N)C(=O)NC(C)c2ccccc2)o1 (stereo unspecified)	13.3%	-4.7%	-3.0%	-1.5%	22.4µM*	u
COC(=O)c1ccc(C2NC(C(=O)O)CS2)cc1 (stereo unspecified)	0.8%	-2.7%	-5.9%[46.1 µM]	13.8%[38.3 µM]	56.2µM*	u
O=[N+]([O-])c1ccccc1N/N=C/c1c[nH]c2ccccc12	0.0%	-8.8%	-26.3%[46.1 µM]	12.1%[38.3 µM]	6.9%	0.2%
Cc1cc([N+](=O)[O-])nn1CC(=O)N/N=C/c1ccccc1Br	-1.6%	1.2%	7.4%	x	16.5%	5.7%
CC[C@]1(c2ccccc2)NC(=O)NC1=O	x	0.6%	x	x	9.8%	x
CCN(CC)CCn1c(-c2ccccc2)nc2c(NC3CCCCC3)nc(C)nc21	1.7%	x	x	1.2%	16.4%	u
Cc1cc(/C=C2/NC(=O)NC2=O)c(C)n1-c1ccc(C#N)cc1	1.8%	-9.1%	-16.5%	-0.4%	-9.5%	u
COc1ccc(-c2nnc3n2N=C(c2cc(OC)ccc2OC)CS3)c(OC)c1	x	x	x	x	1.7%	x
CCC(=O)Nc1sc(Cc2ccc3c(c2)OCO3)c(C)c1C(N)=O	-0.4%	22.8%	-26.5%	x	39.8µM*	-3.6%
Cc1ccc(-c2noc(-c3ccccc3NC(=O)C3CC(=O)N(c4ccccc4C)C3)n2)cc1 (stereo unspecified)	8.8%	-0.5%	x	x	x	x
CCCCN1CCCC1C(=O)Nc1c(C)cc(C)cc1C (stereo unspecified)	x	-9.8%	x	x	-14.7%	x
Cc1cc(/C=C2/NC(=O)NC2=O)c(C)n1-c1ccc(N2CCOCC2)cc1	-0.4%	-14.2%	-26.7%	11.5%	-0.7%	u
Cc1c(Cc2ccccc2)sc(NC(=O)C(C)(C)C)c1C(N)=O	-1.2%	-1.4%	-45.4%	8.9%	20µM*	-9.8%
CC(C)[C@@H](CC(=O)N[C@@H]1CCNC[C@H]1C(=O)N[C@H](CC(=O)N[C@@H](CCC(=O)O)CC(=O)O)Cc1c[nH]c2ccccc12)NC(=O)C[C@H](CO)NC(=O)[C@@H]1CNCC[C@H]1N	-0.3%	x	x	1.9%	5.6%	u
SMILES	Epigenetic derep	KAT2A inh	NPSR antagonist	IMPase Li cell	Sfp PPTase inh	KDM4E inh
COc1cc(C2C(C#N)=C(N)Oc3cc(O)ccc32)cc2c1OCO2 (stereo unspecified)	1.3%	-3.5%	-12.9%[46.1 µM]	13.6%[38.3 µM]	79.4µM*	-19.9%
C=CCC(C)(O)c1cccc(Br)c1 (stereo unspecified)	-1.1%	x	x	12.2%	14.6%	-2.7%
CC(C)C[C@@H](CC(=O)N[C@@H](CCC(=O)O)CC(=O)O)NC(=O)[C@@H]1CCCC[C@H]1NC(=O)C[C@@H](NC(=O)C[C@H](Cc1c[nH]c2ccccc12)NC(=O)[C@@H]1CNCC[C@H]1N)C(C)C	-1.1%	x	x	9.8%	-20.1%	-6.6%
O=C1CC(c2ccco2)CC(O)=C1C=Nc1cc(Cl)ccc1O (stereo unspecified)	11.0%	-17.8%	-8.9%[7.67 µM]	-4.3%[38.3 µM]	-23.7%	28.2µM*
CC(C)(c1cc(Br)c(OCC(Br)CBr)c(Br)c1)c1cc(Br)c(OCC(Br)CBr)c(Br)c1 (stereo unspecified)	x	x	x	0.4%	x	x
O=C(Nc1nc(=S)ss1)c1c(F)cccc1F	0.0%	-8.2%	1.1%[46.1 µM]	-3.8%[38.3 µM]	22.4µM*	1.9%
CC(C)OC(=S)N/C(=N\S(=O)(=O)c1ccccc1)c1ccccc1	-8.4%	-0.6%	-2.6%[46.1 µM]	3.8%	14.1µM*	2.6%
CCN1C(=O)/C(=C\c2ccco2)C(C(=O)OC)=C1C	1.1%	-4.2%	-0.7%[46.1 µM]	3.9%[38.3 µM]	6.1%	-2.5%
CC1CC(O)CC(C)(C)C1 (stereo unspecified)	x	2.5%	x	x	7.9%	x
CN(C(=O)c1ccoc1)c1ccccc1I	x	x	x	x	-1.2%	x
NC(=O)C1(NC(=O)[C@@H]2CC3(CC(c4cccc(NC(=O)c5cc([N+](=O)[O-])cc([N+](=O)[O-])c5)c4)=NO3)CN2C(=O)c2ccccc2)CC1 (stereo partly specified)	-0.9%	-15.4%	-5.9%[46.1 µM]	2.5%[38.3 µM]	79.4µM*	-4.5%
Cc1nc2sc(C(N)=O)c(N)c2c2c1CCCC2	3.3%	-12.8%	-15.8%	x	79.4µM*	u
Cc1o[nH]c(=O)c1CCC(N)C(=O)O (stereo unspecified)	0.0%	-15.6%	x	-7.5%	3.7%	x
S=c1[nH]nc(COc2ccccc2)n1/N=C/c1cccs1	0.0%	-16.1%	-26.2%	-13.9%	79.4µM*	-7.0%
O=C(O)C1=CC(=C(c2ccc(O)c(C(=O)O)c2)c2ccc(O)c(C(=O)O)c2)C=CC1=O	-1.2%	0.316µM*	-14.3%[46.1 µM]	u	-1.7%	u
Cc1ccc(S(=O)(=O)/N=C(/NC(=S)Nc2cccc(C)c2)c2ccccc2)cc1	1.0%	-6.4%	-10.2%[46.1 µM]	30.2%[38.3 µM]	50.1µM*	-5.4%
CCN(CC)c1ccc2c(Cl)c(Br)c(=O)oc2c1	11.2µM*	-3.6%	3.16µM*	u	56.2µM*	u
N[C@](CC1c2ccccc2Oc2ccccc21)(C(=O)O)[C@H]1C[C@@H]1C(=O)O	0.8%	-9.5%	x	-1.7%	u	x
COC(=O)C1=C(C)N(CC2CC2)C(=O)N[C@H]1CCc1ccccc1	-1.1%	x	x	17.5%	-16.3%	-6.0%
